Data on 22 molecules can be found in PubChem BioAssay (Tox21).

Each structure is given as a SMILES string. Results filed as inconclusive are left out. Active and inactive are the calls of the source. Unless noted, the call rests on the fitted dose curve; in most records, active means well fitted curve in the direction sought with a large enough effect in the repeat runs; inconclusive means weak or mixed curves; inactive means no such curve, though single readings can be large; an effect the other way counts as inactive or inconclusive.

Test [1] can be described thus: qHTS assay to identify small molecule antagonists of the retinoid acid receptor (RAR) signaling pathway - cell viability counter screen (AID 1159551). Further: nearly all actives have a fitted effect of over 35% in size. Further: potency means the concentration at half of the fitted maximal effect. The essentials: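 Luminescent ATP quantitation (CellTiter-Glo) gave cell viability in C3RL4 cells exposed to test chemicals for 6 h at 37 C alongside 1 uM final retinol.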
(In general: qHTS replaces the single test concentration by a dilution series.)

Test [2] can be described thus: qHTS assay to identify small molecule antagonists of the estrogen related receptor (ERR) signaling pathway from Tox21 library - cell viability counter screen (AID 1224834). Further: nearly all actives have a fitted effect of over 30% in size. Further: potency means the concentration at half of the fitted maximal effect. The essentials:
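Fluorescence from CellTiter-Fluor gives the viability read-out, taken 30 min after reagent addition. Before that, ERR cells seeded 6 h earlier were incubated with compounds for 17.5 h at 37 C.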

Test [3] deals with Luciferin 4-monooxygenase (Photinus pyralis) (UniProt P08659). Description: qHTS assay to identify small molecule inhibitors of firefly luciferase (AID 1224835). Further: nearly all actives have a fitted effect of over 25% in size. Further: potency means the concentration at half of the fitted maximal effect. The essentials:
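Inhibition of purified Photinus luciferase is measured by luminescence. Substrate levels (D-luciferin, ATP) sit at their KM values. Each compound is tested in a concentration series.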

Test [4] can be described thus: qHTS assay to identify small molecule agonists of the constitutive androstane receptor (CAR) signaling pathway - cell viability counter screen (AID 1224836). Further: nearly all actives have a fitted effect of over 45% in size. Further: potency means the concentration at half of the fitted maximal effect. The essentials: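 23 h treatment, 37 C, 5% CO2. Cell line: HepG2 stably expressing hCAR with a CYP2B6-2.2kb construct. Co-treatment: PK11195, 0.75 uM final. Read-out: CellTiter-Fluor fluorescence intensity.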

A short description of test [5]: qHTS assay to identify small molecule antagonists of the constitutive androstane receptor (CAR) signaling pathway - cell viability counter screen (AID 1224837). Further: nearly all actives have a fitted effect of over 45% in size. Further: potency means the concentration at half of the fitted maximal effect. The essentials:
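HepG2-CYP2B6-hCAR cells, 2500/well, 4 hr pre-incubation; compound titration, 15 conc.; CITCO 50 nM final; 23 hr, 37 C/5% CO2; CellTiter-Fluor, fluorescence intensity.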

A short description of test [6]: qHTS assay to identify small molecule antagonists of the estrogen related receptor signaling pathway with the pleiotropic PPARgamma coactivator (PGC) from Tox21 10K library - cell viability counter screen (AID 1224840; active means well fitted cell-killing curve with a large enough effect in the repeat runs, not every such curve was filed as active; further: nearly all actives have a fitted effect of over 40% in size; further: potency means the concentration at half of the fitted maximal effect). The essentials: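 PGC/ERR cells, 2,000/well; 6 h pre-incubation 37 C/5% CO2; cpd in DMSO via pin tool; 17.5 h 37 C; CellTiter-Fluor, 30 min; fluorescence.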

Test [7] is described as follows: qHTS assay to identify small molecule antagonists of the estrogen related receptor signaling pathway with the pleiotropic PPARgamma coactivator (PGC) from Tox21 10K library (AID 1224841; call rule not given here; further: actives are mostly falling curves and most rising ones were filed inactive; nearly all actives have a fitted effect of over 50% in size; further: potency means the concentration at half of the fitted maximal effect). The essentials:
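PGC/ERR cell line, 2,000 cells/well; 6 h pre-incubation 37 C/5% CO2; compounds (DMSO) pinned in; 18 h, 37 C; One-Glo, 30 min RT; luminescence.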

Test [8] can be described thus: qHTS assay to identify small molecule agonists of the estrogen related receptor signaling pathway with the pleiotropic PPARgamma coactivator (PGC) from Tox21 10K library (AID 1224842). Further: nearly all actives have a fitted effect of over 15% in size. The essentials:
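Luminescence from One-Glo (30 min, room temperature) measured after PGC/ERR cells had 18 h at 37 C with pinned compound (23 nL in DMSO). Cells had been seeded at 2,000 per well and pre-incubated 6 h.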

For test [9], the target named is Thyrotropin receptor (Homo sapiens) (UniProt P16473). Description: qHTS assay to identify small molecule agonists of the thyroid stimulating hormone receptor (TSHR) signaling pathway (AID 1224843; calls by dose curve; further: nearly all actives have a fitted effect of over 45% in size). The essentials:
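HEK293 cells stably bearing the thyrotropin receptor were plated at 800 cells/well and challenged with compound (30 min, RT). Accumulated cAMP was quantified via cAMP-d2 competing for cryptate-tagged antibody.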

In test [10] the target is Nuclear receptor subfamily 1 group I member 3 (Homo sapiens) (UniProt Q14994). Nature of the test: qHTS assay to identify small molecule antagonists of the constitutive androstane receptor (CAR) signaling pathway (AID 1224838).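 Further: HepG2 cells stably expressing hCAR with CYP2B6 luciferase reporter stimulated by CITCO; nearly all actives have a fitted effect of over 40% in size.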 The essentials: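 HepG2-CYP2B6-hCAR cells; 4 h pre-incubation; cpd (15 conc) + CITCO 50 nM final; 24 h, 37 C/5% CO2; ONE-Glo, luminescence.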
Sequence of Nuclear receptor subfamily 1 group I member 3 (Homo sapiens) (Q14994 whole entry, looked up): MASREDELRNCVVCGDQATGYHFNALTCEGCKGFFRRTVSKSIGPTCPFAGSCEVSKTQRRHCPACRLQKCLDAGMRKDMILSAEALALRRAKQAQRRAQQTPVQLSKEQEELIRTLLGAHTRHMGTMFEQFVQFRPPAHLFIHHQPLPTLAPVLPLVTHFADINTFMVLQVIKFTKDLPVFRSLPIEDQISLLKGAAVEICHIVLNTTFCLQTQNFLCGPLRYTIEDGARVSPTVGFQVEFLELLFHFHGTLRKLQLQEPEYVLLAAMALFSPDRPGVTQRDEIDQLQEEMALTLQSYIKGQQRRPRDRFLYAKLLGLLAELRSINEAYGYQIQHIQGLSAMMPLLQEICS
Test [11] in a line: qHTS assay to identify small molecule antagonists of the retinoic acid receptor (RAR) signaling pathway (AID 1159552; further: nearly all actives have a fitted effect of over 50% in size). The essentials: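 Test chemicals and DMSO controls were pin-transferred onto C3RL4 cells a day after seeding; retinol (1 uM final) followed at once. Luminescent reporter output was quantified after 6 hr of co-incubation and 30 min with detection reagent.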
The nature of test [12]: qHTS assay to identify small molecule agonists of the retinoic acid receptor (RAR) signaling pathway (AID 1159553). Further: potency means the concentration at half of the fitted maximal effect. The essentials:
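Luminescence from a RARE-driven luciferase reporter in C3RL4 cells served as the read-out, measured after 30 min with detection reagent at room temperature. Compounds in DMSO were applied for 6 hr at 37 C following overnight seeding.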

Test [13] addresses Nuclear receptor subfamily 1 group I member 3 (Homo sapiens) (UniProt Q14994). Description: qHTS assay to identify small molecule agonists of the constitutive androstane receptor (CAR) signaling pathway (AID 1224839). Further: nearly all actives have a fitted effect of over 15% in size. Further: potency means the concentration at half of the fitted maximal effect. The essentials: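 Compounds tested at 15 concentrations on HepG2 cells stably harbouring hCAR and CYP2B6-2.2kb reporter constructs, co-treated with PK11195 (0.75 uM final), 24 h at 37 C; luminescent reporter signal quantified.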

The nature of test [14]: qHTS assay to identify small molecule antagonists of the estrogen related receptor (ERR) signaling pathway - cell viability counter screen (AID 1224818). Further: series mostly up to about 46 µM. The essentials: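 Multiplexed counter screen to separate cytotoxic compounds from true ERR modulators. ERR cells received DMSO-dissolved compounds after a 6 h pre-incubation, were exposed 17.5 h at 37 C, then assayed with CellTiter-Fluor fluorescence.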

A short description of test [15]: qHTS assay to identify small molecule antagonists of the estrogen related receptor signaling pathway with the pleiotropic PPARgamma coactivator (PGC) cell viability counter screen (AID 1224822; further: series mostly up to about 46 µM). The essentials: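 Cells: PGC/ERR, 2,000/well, 1536-well format. Pre-incubation 6 h, 37 C/5% CO2. Compound exposure 17.5 h, 37 C. Detection: CellTiter-Fluor, 30 min, fluorescence.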

Sequence of Thyrotropin receptor (Homo sapiens) (P16473 whole entry, looked up): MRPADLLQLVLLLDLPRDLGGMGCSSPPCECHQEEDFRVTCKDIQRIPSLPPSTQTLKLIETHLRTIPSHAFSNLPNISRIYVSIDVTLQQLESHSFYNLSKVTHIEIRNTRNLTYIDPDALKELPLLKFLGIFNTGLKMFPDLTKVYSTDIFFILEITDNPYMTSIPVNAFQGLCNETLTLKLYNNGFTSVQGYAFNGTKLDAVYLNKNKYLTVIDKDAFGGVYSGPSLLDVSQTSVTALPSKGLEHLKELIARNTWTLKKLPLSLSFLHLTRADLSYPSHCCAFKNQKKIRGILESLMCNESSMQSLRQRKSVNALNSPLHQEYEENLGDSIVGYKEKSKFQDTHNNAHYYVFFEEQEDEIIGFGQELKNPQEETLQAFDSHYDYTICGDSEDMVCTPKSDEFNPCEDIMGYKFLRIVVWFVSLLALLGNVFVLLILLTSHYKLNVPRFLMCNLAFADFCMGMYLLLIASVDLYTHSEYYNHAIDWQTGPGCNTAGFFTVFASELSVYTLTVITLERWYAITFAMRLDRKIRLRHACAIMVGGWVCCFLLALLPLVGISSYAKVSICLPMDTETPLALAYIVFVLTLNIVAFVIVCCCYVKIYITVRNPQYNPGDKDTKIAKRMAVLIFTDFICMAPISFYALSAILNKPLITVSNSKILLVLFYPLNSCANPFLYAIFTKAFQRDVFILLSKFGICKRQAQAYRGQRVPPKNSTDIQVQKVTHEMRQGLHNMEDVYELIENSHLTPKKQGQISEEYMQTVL
Sequence of Luciferin 4-monooxygenase (Photinus pyralis) (P08659 whole entry, looked up): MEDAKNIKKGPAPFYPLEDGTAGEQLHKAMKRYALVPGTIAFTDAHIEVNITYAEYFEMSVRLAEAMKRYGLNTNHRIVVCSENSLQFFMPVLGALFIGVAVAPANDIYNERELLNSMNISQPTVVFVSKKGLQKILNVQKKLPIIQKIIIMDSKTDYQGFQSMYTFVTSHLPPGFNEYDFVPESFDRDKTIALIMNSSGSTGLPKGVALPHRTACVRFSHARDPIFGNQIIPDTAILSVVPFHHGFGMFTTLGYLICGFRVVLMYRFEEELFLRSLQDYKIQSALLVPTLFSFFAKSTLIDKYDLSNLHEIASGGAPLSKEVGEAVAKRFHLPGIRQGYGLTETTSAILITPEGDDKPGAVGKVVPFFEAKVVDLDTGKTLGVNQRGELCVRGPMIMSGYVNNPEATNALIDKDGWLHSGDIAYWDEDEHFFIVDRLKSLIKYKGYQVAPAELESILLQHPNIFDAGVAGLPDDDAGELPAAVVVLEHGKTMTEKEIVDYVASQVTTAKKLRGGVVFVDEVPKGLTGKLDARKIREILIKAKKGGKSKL

For `CCCCCCCC#N`, the Potency entry in test [1], in [2], in test [3], in [4], in [5] and in test [6] was “inactive” throughout. For the same molecule, the Potency entry in test [7], in [8] and in test [9] was “inactive” in each case.

Turning to `CN(C)CCOC(c1ccccc1)c1ccc(Br)cc1` (stereo unspecified), the Potency result in test [2], in test [4], in [10], in test [7], in test [8] and in test [9] was “inactive” throughout.

Regarding `O=C(NCC1CN(c2ccc(N3CCOCC3=O)cc2)C(=O)O1)c1ccc(Cl)s1` (stereo unspecified), the Potency entry in [11], in [12], in test [2], in [3], in test [5] and in test [6] was “inactive” throughout. Also, the Potency result in [8] and in test [9] was “inactive” throughout.

For the molecule `O=[N+]([O-])c1cccc(S(=O)(=O)O)c1`, the Potency entry in [1], in [12], in test [3], in [13] and in test [8] was “inactive” throughout. For the same molecule, the Potency in [2] is 43.9 µM (active); in test [7], 55.3 µM (active).

As for `CN1CCC(N(Cc2cccs2)c2ccccc2)CC1`, the Potency result in test [3], in test [4], in [10], in test [13], in test [6] and in test [7] was “inactive” in each case.

For `C[N+]1(CC2COC(c3ccccc3)(C3CCCCC3)O2)CCCCC1` (stereo unspecified), the Potency result in [2], in test [3], in test [5], in [6], in test [8] and in [9] was “inactive” each time.

As to `CC(C)(O)c1ccc(CNC(=O)c2cccnc2Oc2ccc(F)cc2)cc1`, the Potency result in [11], in test [12], in test [2], in [3], in test [4] and in [5] was “inactive” each time. The Potency entry in test [6] and in test [9] was “inactive” in each case. In addition, the figures for the Potency in [13] and in test [7] were 27.3 µM (active) and 48.6 µM (active), respectively.

As for `S=C([S-])NCCNC(=S)[S-].[Mn+2]`, the Potency entry in test [1], in test [2], in test [6] and in test [9] was “inactive” in each case. Further, in test [3], the Potency is 12.6 µM (active).

For `O=C1CCCCCCCCCCCC(=O)OCCO1`, the Potency entry in [1], in test [2], in test [3], in test [5], in test [10] and in test [13] was “inactive” in each case. The Potency result in [6] and in [7] was “inactive” each time.

On to `CCCNCC(O)COc1ccccc1C(=O)CCc1ccccc1` (stereo unspecified), for which the Potency result in [1], in test [4], in [5], in [13], in [6] and in [9] was “inactive” throughout. Besides, the molecule was classed as inactive in test [14] and in test [15].

On to `CN(C)c1ccc(C(c2ccccc2)c2ccc(N(C)C)cc2)cc1`, for which the Potency entry in test [3], in [5], in test [10], in test [13], in test [6] and in [8] was “inactive” in each case. For the same molecule, the Potency entry in test [9] was “inactive”. In test [7], the Potency is 27.3 µM (active).

For the molecule `CCCCC(=O)OCC(=O)[C@H]1[C@H](C)C[C@H]2[C@@H]3C[C@H](F)C4=CC(=O)C=C[C@]4(C)[C@@]3(F)[C@@H](O)C[C@@]21C`, the Potency entry in test [1], in test [3], in test [4], in test [5], in [13] and in [6] was “inactive” in each case. Also, the Potency result in [9] was “inactive”.

Take `COc1ccc(S(=O)(=O)N2C(=O)[C@@](c3ccccc3OC)(N3C[C@H](O)C[C@H]3C(=O)N(C)C)c3cc(Cl)ccc32)c(OC)c1`: the Potency entry in [1], in test [12] and in test [10] was “inactive” in each case. In addition, the Potency in test [2] is 30.6 µM (active); in test [4] it was 30.6 µM (active); in test [5], 24.3 µM (active); in test [6], 30.6 µM (active).

As to `CNCCCN1c2ccccc2CCc2ccccc21`, the Potency entry in test [1], in [3], in [10], in [6] and in [9] was “inactive” in each case. Moreover, the result in test [14] was inactive.

Turning to `CC(C)Nc1ccc(NC(C)C)c2c1C(=O)c1ccccc1C2=O`, the Potency is 25.3 µM (active) in test [1], 20.1 µM (active) in test [2] and 33 µM (active) in test [3]. Moreover, the Potency entry in test [12], in test [4], in test [5], in test [10] and in [13] was “inactive” in each case.

Regarding `CCCOC(C(=O)OC1CCN(C)CC1)(c1ccccc1)c1ccccc1`, the Potency entry in [1], in test [12], in test [4], in test [7], in [8] and in test [9] was “inactive” each time.

Regarding `C[C@H]1C[C@H]2[C@@H]3CCC4=CC(=O)C=C[C@]4(C)[C@@]3(Cl)[C@@H](O)C[C@]2(C)[C@@]1(O)C(=O)CO`, the Potency result in test [1], in test [2], in test [3], in test [4], in [10] and in test [13] was “inactive” throughout. For the same molecule, the Potency entry in [6], in [8] and in test [9] was “inactive” each time.

In the case of `Clc1ccc2c(c1)CCc1cccnc1C2=C1CCNCC1`, the Potency result in [1], in [2], in test [3], in test [5] and in test [13] was “inactive” each time.

Take `CN1CCC(=C2c3ccccc3Sc3ccccc32)CC1`: the Potency entry in test [1], in [12], in test [3], in test [4], in [5] and in test [10] was “inactive” throughout. Besides, the Potency entry in [13], in [6] and in test [7] was “inactive” each time.

Turning to `O=C(O)C1(C(=O)Nc2ccc(Cl)cc2Cl)CC1`, the Potency result in test [11], in test [2], in test [4], in test [5], in test [6] and in [9] was “inactive” each time. The Potency was 6.11 µM (active) in test [12], 6.33 µM (active) in test [3] and 13.7 µM (active) in test [13].

With `CCN(CC)c1ccc2c(-c3ccccc3C(=O)O)c3ccc(=[N+](CC)CC)cc-3oc2c1`, the Potency is 19.3 µM (active) in test [1]; 11.2 µM (active) in test [3]; 7.7 µM (active) in [4]; 7.7 µM (active) in test [5]; 17.2 µM (active) in [6]; 43.3 µM (active) in test [7]. Also, the Potency result in test [10] is “inactive”.

Regarding `CCCCCCCCCCCCCCCCOS(=O)(=O)O`, the Potency entry in test [3], in test [4], in [5], in [13], in [6] and in test [7] was “inactive” in each case. Moreover, in test [8], the Potency result is “inactive”.
